Records with an inconclusive call do not appear. The source made the active and inactive calls. Rule for the calls: active = hit-call score of the fitted dose curve at least 0.9, where 1 is the maximum; inconclusive = response in the unintended direction; inactive = score below 0.9.

The test has as its system frog Peroxisome Proliferator-activated Receptor-alpha (PPARa), gene 398843. Kind of test: ATG_frPPARa_EcoTox2: Attagene TRANS-FACTORIAL EcoTox-2 HepG2 Assay for frog Peroxisome Proliferator-activated Receptor-alpha (PPARa). On the procedure: ATG_EcoTox2 is a cell-based, multiplexed assay created by modifying the existing Attagene TRANS-FACTORIAL system to include a panel of nuclear receptors from some or all the following species: human (Homo sapiens), african clawed frog (Xenopus laevis), rainbow trout (Oncorhynchus mykiss), japanese medaka (Oryzias latipes), and zebrafish (Danio rerio). The ECOTOX2-FACTORIAL format uses HepG2, a human liver cell line, with measurements taken at 24 hours after chemical dosing in a 24-well plate. ATG_frPPARa_EcoTox2 is one of 29 assay components calculated in the ATG_EcoTox2 assay. It is designed to make measurements of mRNA induction, a form of inducible reporter, as detected with fluorescence intensity signals by Reverse transcription polymerase chain reaction (RT-PCR) and Capillary electrophoresis technology.The assay endpoint ATG_frPPARa_EcoTox2 was analyzed in the positive analysis fitting direction relative to DMSO as the negative control and baseline of activity. Using a type of inducible reporter, measures of mRNA for gain-of-signal activity can be used to understand the reporter gene at the transcription factor-level as they relate to the gene PPARa. Furthermore, this assay endpoint can be referred to as a primary readout, because this assay has produced multiple assay endpoints where this one serves a reporter gene function. To generalize the intended target to other relatable targets, this assay endpoint is annotated to the nuclear receptor intended target family, where the subfamily is non-steroidal.
Human liver HepG2 cells are transiently transfected with multiple reporter transcription units (MRTUs) in 6-well plates using FuGene 6 reagent (Roche; 3 ml FuGene/1 mg DNA). The MRTU constructs are regulated by a cis-regulating element (promoter). Each RTU expresses a GAL4-UAS that regulates the transcription of a nearby target reporter gene sequence. A major difference between the CIS and TRANS system is that in CIS activities of endogenous TFs are measured, whereas the TRANS assay evaluates changes in activities of exogenous, chimeric NR-Gal4 proteins. […] At the end of 24 hour incubation, total RNA was isolated using TriZol reagent (Invitrogen). The isolated RNA is then reverse-transcribed using oligo(dT) primer and Mo-MLV reverse transcriptase (Invitrogen) with DNAse I (Ambion) treatment for 30 min. The one-tenth of the produced cDNA was amplified by PCR using Taq DNA polymerase (Invitrogen) and two reporter sequence-specific primers. […] The fragments were purified using Qiaquick PCR columns (Qiagen), analyzed on an ABI 3130xL genetic analyzer (Applied Biosystems) with peak positions identified by using a set of X-rhodamine (ROX)-labeled MapMarker1000 molecular weight standards (BioVentures). […]
In the case of `O=P(Oc1ccccc1)(Oc1ccccc1)Oc1ccccc1`, the compound was called inactive.

As for `[Cl][Sn]([c]1ccccc1)([c]1ccccc1)[c]1ccccc1`, the call was inactive. For the compound `O=S(=O)(O)C(F)(F)C(F)(F)C(F)(F)C(F)(F)C(F)(F)C(F)(F)F`, the call was inactive. `O=C(O)C(F)(F)C(F)(F)C(F)(F)C(F)(F)C(F)(F)C(F)(F)C(F)(F)F`: the AC50 is 75 µM (active).

For the origin of these results see PubChem BioAssay AID2284344 (EPA ToxCast).
